Inconclusive results are not listed. The source made the active and inactive calls. How the source made its calls: active means hit-call score of the fitted dose curve at least 0.9, where 1 is the maximum; inconclusive means response in the unintended direction; inactive means score below 0.9.

The values below come from PubChem BioAssay (EPA / NIEHS).

Chain of human Vitamin D Receptor (VDR), VDR (gene 7421) (P11473 whole entry, looked up): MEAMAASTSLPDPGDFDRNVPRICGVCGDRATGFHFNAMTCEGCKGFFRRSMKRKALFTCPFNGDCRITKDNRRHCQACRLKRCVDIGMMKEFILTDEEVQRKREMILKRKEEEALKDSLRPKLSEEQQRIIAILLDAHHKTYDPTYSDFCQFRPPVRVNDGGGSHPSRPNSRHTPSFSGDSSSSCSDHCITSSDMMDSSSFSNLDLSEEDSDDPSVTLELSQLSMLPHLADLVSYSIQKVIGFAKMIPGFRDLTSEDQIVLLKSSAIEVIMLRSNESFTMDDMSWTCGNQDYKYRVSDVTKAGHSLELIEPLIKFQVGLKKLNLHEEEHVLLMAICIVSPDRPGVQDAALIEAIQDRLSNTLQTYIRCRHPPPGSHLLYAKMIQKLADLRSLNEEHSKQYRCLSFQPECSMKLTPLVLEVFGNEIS

This experiment has as its target human Vitamin D Receptor (VDR), VDR (gene 7421) (UniProt P11473). Nature of the experiment: ATG_VDR_TRANS: Attagene TRANS-FACTORIAL HepG2 Assay for human Vitamin D Receptor (VDR) (AID 2283022). The protocol: ATG_TRANS is a cell-based, multiplexed-readout assay that uses HepG2, a human liver cell line, with measurements taken at 24 hours after chemical dosing in a 24-well plate.ATG_VDR_TRANS is one of 30 assay component(s) measured or calculated from the ATG_TRANS assay. It is designed to make measurements of mRNA induction, a form of inducible reporter, as detected with fluorescence intensity signals by Reverse transcription polymerase chain reaction (RT-PCR) and Capillary electrophoresis technology.Data from the assay component ATG_VDR_TRANS was analyzed into 1 assay endpoint. This assay endpoint, ATG_VDR_TRANS, was analyzed in the positive analysis fitting direction relative to DMSO as the negative control and baseline of activity. Using a type of inducible reporter, measures of mRNA for gain-of-signal activity can be used to understand the reporter gene at the transcription factor-level as they relate to the gene VDR. Furthermore, this assay endpoint can be referred to as a primary readout, because this assay has produced multiple assay endpoints where this one serves a reporter gene function. To generalize the intended target to other relatable targets, this assay endpoint is annotated to the nuclear receptor intended target family, where the subfamily is non-steroidal.
Human liver HepG2 cells are transiently transfected with multiple reporter transcription units (MRTUs) in 6-well plates using FuGene 6 reagent (Roche; 3 ml FuGene/1 mg DNA). The MRTU constructs are regulated by a cis-regulating element (promoter). […] A major difference between the CIS and TRANS system is that in CIS activities of endogenous TFs are measured, whereas the TRANS assay evaluates changes in activities of exogenous, chimeric NR-Gal4 proteins. […] At the end of 24 hour incubation, total RNA was isolated using TriZol reagent (Invitrogen). The isolated RNA is then reverse-transcribed using oligo(dT) primer and Mo-MLV reverse transcriptase (Invitrogen) with DNAse I (Ambion) treatment for 30 min. The one-tenth of the produced cDNA was amplified by PCR using Taq DNA polymerase (Invitrogen) and two reporter sequence-specific primers. The PCR products were fluorescently labeled by primer extension with 6-arboxyfluorescein (6-FAM) 5'-labeled reporter sequence-specific primer (2 min at 95 C, 20 s at 68 C and 10 min at 72 C) and these products were digested with 5U of HpaI (New England Biolabs) for 2h at 37 C. The fragments were purified using Qiaquick PCR columns (Qiagen), analyzed on an ABI 3130xL genetic analyzer (Applied Biosystems) with peak positions identified by using a set of X-rhodamine (ROX)-labeled MapMarker1000 molecular weight standards (BioVentures). The raw capillary electrophoresis data was processed using Attagraph software (Attagene).
Take `C=CCN=C=S`: the compound was called inactive. With `BrCc1ccc(Br)cc1`, the compound was called inactive. `O=C(Nc1ccc(Br)cc1)c1cc(Br)cc(Br)c1O`: the compound was called inactive.

For the compound `BrCC(Br)c1ccccc1` (stereo not given), the compound was classed as inactive. On to `CCOP(=S)(OCC)Oc1ccc(Cl)cc1Cl`, for which the outcome was inactive. Take `Cc1cc(Cl)ccc1O`: the compound was called inactive. `O=C(O)COc1ccc(Cl)cc1`: the result was inactive. For `O=CCCl`, the compound was classed as inactive. On to `CC(C)(C1CCC(O)CC1)C1CCC(O)CC1` (stereo not given), for which the call was inactive. Take `O=C1C=CC(=O)c2ccccc21`: the call was inactive. On to `C=C(C)C(=O)OCC(CC)CCCC` (stereo not given), for which the call was inactive. Turning to `CC(c1ccccc1)(c1ccc(O)cc1)c1ccc(O)cc1`, the call was inactive.

As to `CC(C)N(C(=O)CCl)c1ccccc1`, the compound was called inactive. On to `CC(C)(C)c1ccccc1O`, for which the outcome was inactive.

In the case of `OC[P+](CO)(CO)CO`, the compound was classed as inactive.

As to `C1CCC(C2CCCCC2)CC1`, the compound was called inactive.

For `O=NN1CCCCCC1`, the compound was called inactive. In the case of `C=C(C)C(=O)OCCCCOC(=O)C(=C)C` it was “inactive”. With `CC(C)(COCC1CO1)COCC1CO1` (stereo not given), the result was inactive. On to `CCCCCCCCBr`, for which the call was inactive.

Take `Clc1cccc(Cl)c1`: the compound was called inactive. Turning to `c1ccc2c(c1)Oc1ccccc1O2`, the call was inactive. Take `CC1(C)[C@H](C(=O)O[C@H](C#N)c2cccc(Oc3ccccc3)c2)[C@@H]1/C=C(\Cl)C(F)(F)F`: the compound was classed as inactive.

As to `O=C(NC(=O)c1c(F)cccc1F)Nc1cc(Cl)c(Oc2ncc(C(F)(F)F)cc2Cl)c(Cl)c1`, the result was inactive. With `C=CC(F)(C(F)(F)F)C(F)(F)C(F)(F)F` (stereo not given), the outcome was inactive. For `Cc1ccc(OP(=O)(Oc2ccc(C)cc2C)Oc2ccc(C)cc2C)c(C)c1`, the outcome was inactive. `CC(C)[C@@H](Nc1ccc(C(F)(F)F)cc1Cl)C(=O)OC(C#N)c1cccc(Oc2ccccc2)c1` (stereo not given in full): the outcome was inactive.

On to `O=C(CBr)c1ccc(O)cc1`, for which the compound was called inactive. In the case of `c1ccc2sc(SNC3CCCCC3)nc2c1` it was “inactive”; in that of `CCOCn1c(-c2ccc(Cl)cc2)c(C#N)c(Br)c1C(F)(F)F`, “inactive”. Next, `CCCCCCCCCCCCCCC(Br)C(=O)O` (stereo not given): “inactive”; `CC(C)(C)c1cc([N+](=O)[O-])cc(C(C)(C)C)c1O`: “inactive”. In the case of `CCOC(=O)Cc1ccccc1`, the result was inactive.

In the case of `CCNc1nc(NCC)nc(SC)n1`, the call was inactive. As to `ClCc1ccccc1CCl`, the outcome was inactive. In the case of `CCOC(=O)CC(=O)CCl` it was “inactive”. Next, `CCOc1ccc(N)cc1`: “inactive”. Turning to `O=S(=O)(F)C(F)(F)C(F)(F)C(F)(F)C(F)(F)F`, the outcome was inactive. Next, `O=C=Nc1ccc(Cl)cc1`: “inactive”; `Cc1ccccc1OP(=O)(Oc1ccccc1)Oc1ccccc1`: “inactive”.
